# Experimental data published in PubChem BioAssay AID624296 (National Center for Advancing Translational Sciences (NCATS), 2012).
# Out of some 350,000 compounds screened, about 9,900 (2.8%) were called active. Not shown: some 15% with an inconclusive outcome. This excerpt belongs to a sample that is enriched for actives. Values without a mark were called inactive. Calls follow the shape of the dose curve; as a rule, active = well fitted activation curve with a large enough effect; inconclusive = small, poorly fitted or top-dose-only effect; inactive = no such curve, though single readings can be large or run the other way.
# Assay: A quantitative high throughput screen for small molecules that induce DNA re-replication in MCF 10a normal breast cells. Also: nearly all actives have a fitted effect of over 50% in size. As to activity, positive = re-replication: % of control where 0% means no effect.
# Conditions: MCF 10A DNA re-replication, Hoechst nuclear intensity, 48 h; series mostly up to 46.1 µM; activity, positive = re-replication: at the top concentration
# Potency is read from the fitted curve at half-maximal effect.
SMILES,"activity, positive = re-replication",Potency
CCOC(=O)C1=C(C)Nc2sc(C(=O)c3ccc(Br)cc3)c(N)c2C1c1ccc(C(=O)OC)cc1 (configuration not stated),–,2.91 µM (active)
COc1ccccc1N1N=C(c2cccs2)CC1c1ccccc1 (configuration not stated),16.3%,–
COCc1nnc(NC(=O)c2ccc3c(c2)OCO3)s1,-0.575%,–
C=CCn1c(SCC(=O)NCC2CCCO2)nc2sc(C)c(C)c2c1=O (configuration not stated),0.828%,–
COc1ccc2[nH]c3c(c2c1)CCN1C(=O)C(CC(=O)NCc2cccc(C(F)(F)F)c2)C[C@H](C(=O)N2CCOCC2)[C@@]31C (some centres not stated),-13.4%,–
CCc1ccccc1OCC(=O)Nc1ccc2c(c1)OCCO2,3.44%,–
O=C(NOCc1ccccc1)c1cccc([N+](=O)[O-])c1,1.13%,–
Cc1ccc(S(=O)(=O)N2CCN(c3ccccc3)CC2)cc1C,1.22%,–
COc1ccc(OC)c(/C(C)=N\NC(=O)c2cc3cc(Cl)ccc3n2C)c1,–,14.6 µM (active)
CCOc1ccc(Br)cc1S(=O)(=O)Nc1ccc(S(=O)(=O)Nc2cc(C)on2)cc1,-35.5%,–
O=C(Cc1cccc2ccccc12)NCCC1=CCCCC1,-2.42%,–
O=C(O)c1ccc(N/N=C/c2cn(-c3ccccc3)nc2-c2cccs2)cc1,–,23.1 µM (active)
OCC[C@H]1C[C@@H](O)[C@H](O)[C@]2(OCCCc3ccccc32)O1,7.29%,–
C/[N+]([O-])=C\c1ccc([N+](=O)[O-])o1,14.2%,–
COc1ccc(-c2nnc(SC(C)C(=O)NC3CC3)o2)cc1 (configuration not stated),11.4%,–
CN(C)/C=C/C(=O)c1ccccc1F,4.67%,–
O=C(COc1ccccc1F)Nc1nc(-c2ccccn2)cs1,18%,–
CC(C)(C)OC(=O)Nc1ccc([C@@H](NC(=O)OC(C)(C)C)C(=O)OC(C)(C)C)cc1,-5.63%,–
Cc1ccc(NC(=O)CC(=O)Nc2ccc(C)cc2)cc1,2.57%,–
CCOc1cc(NC(=O)c2ccccn2)c(OCC)cc1NC(=O)c1ccc(OC)cc1,–,3.26 µM (active)
NS(=O)(=O)c1ccc(CCNC(=O)c2ccc(Cl)c(S(=O)(=O)N3CCCCCC3)c2)cc1,20.2%,–
O=C(COC(=O)c1ccccc1)c1ccc2c(c1)OCCO2,4.61%,–
C=CC[C@@H](CC(=O)N[C@@H](CO)Cc1ccccc1)C(=O)N[C@H](COC(=O)[C@H](CC=C)CC(=O)OC(C)(C)C)Cc1ccccc1,-10.2%,–
O=C(c1ccc(S(=O)(=O)NCc2ccco2)cc1)N1CCN(c2ccccc2)CC1,3.64%,–
CN(Cc1ccc(CNC[C@H]2O[C@@H](n3cnc4c(N)ncnc43)[C@H](O)[C@@H]2O)o1)S(C)(=O)=O,-3.25%,–
O=C(COC(=O)c1cccnc1Cl)NC(=O)NC1CCCCC1,-3.4%,–

SMILES,"activity, positive = re-replication",Potency
Cn1c(=O)c2c(ncn2CC(=O)N2CCN(c3ccccc3)CC2)n(C)c1=O,0.0795%,–
NC(=O)c1ccc(NC(=O)COC(=O)c2ccc([N+](=O)[O-])cc2)cc1,6.98%,–
COc1ccccc1NC(=O)CSc1nc2sc3c(c2c(=O)n1-c1ccccc1)CCN(C)C3,0.14%,–
CCn1ccnc1CN(C)C(=O)c1cc(COc2ccc(Cl)cc2OC)on1,-7.68%,–
Cc1csc(=O)n1CC(=O)Nc1ccc(S(C)(=O)=O)cc1,-17.5%,–
CCN(CC)S(=O)(=O)c1ccc(N2CCOCC2)c(NC(=O)C(C)Oc2ccc(F)cc2)c1 (configuration not stated),0.635%,–
Cc1ccc(O)c(CNc2nc3ccccc3[nH]2)c1,8.95%,–
COc1ccc(NC(=O)c2cccc(NC(=O)c3ccco3)c2)c(OC)c1,-2.17%,–
O=C(/C=C/c1ccccc1[N+](=O)[O-])OC1CCCCC1=O (configuration not stated),-9.38%,–
CCOC(=O)C1CCCN(C(=O)CSc2nnc3nc(C)cc(C)n23)C1 (configuration not stated),-3.48%,–
Cc1ccc(CNC(=O)COc2ccc(S(=O)(=O)NC(C)C)cc2)cc1,6.62%,–
CC(C)c1ccc(C=NNc2ccc([N+](=O)[O-])cn2)cc1,–,6.51 µM (active)
CC[C@@H](C)[C@@H]1CN([C@@H](C)CN2CCC[C@H]2CN2C(N)=NC[C@H]2C(C)C)C(=N)N1CCc1ccc(Cl)c(Cl)c1,-21.4%,–
CN1CCN(C(=O)C2=C[C@H](c3ccc4c(c3)OCO4)C[C@H](OCc3ccc(CO)cc3)O2)CC1,–,8.2 µM (active)
CCOc1cc(N2CCOCC2)c(OCC)cc1NC(=O)COc1cccc(Cl)c1,1.23%,–
Cn1c(=O)[nH]c(=O)c2c1nc(Br)n2CCCCSc1nc2ccccc2o1,–,7.31 µM (active)
CCSc1nc2sc3c(c2c(=O)n1-c1ccc(C)cc1)CCN(C)C3,–,18.4 µM (active)
CC(CC(=O)Nc1ccccc1)n1ccnc1 (configuration not stated),–,0.92 µM (active)
COc1ccc(-c2ccc3c(c2)C2CC3CCN2CCC#N)cc1 (configuration not stated),1.97%,–
CN(CC(=O)NCC(c1ccccc1)N1CCCC1)S(=O)(=O)c1ccc(Cl)cc1 (configuration not stated),13.6%,–
Cc1cc(N2CCN(c3ccccc3)CC2)nc(N2CCOCC2)n1,11.3%,–
CN1C(=O)c2ccc(NC(=O)C3CCCCC3)cc2C1=O,–,10.3 µM (active)
N#CC(Cc1cc2ccccc2n1S(=O)(=O)c1ccccc1)OCc1ccccc1 (configuration not stated),-1.6%,–
Oc1cccc(CCc2ccccn2)c1,-3.55%,–
O=C(OCC(=O)N1CCCCC1)c1ccc(OC(F)(F)F)cc1,1.12%,–
CCOC(=O)CCCN1CC(O)=C(c2nc3ccccc3s2)C1=N,-4.68%,–
